Experimental data published in ChEMBL document CHEMBL3988442, “University of Dundee, Small-Polar-MMV Screening Library” (2021).

Assays:
[1] = target: T1, Aspartate--tRNA(Asp/Asn) ligase (Mycobacterium tuberculosis (strain ATCC 25618 / H37Rv)) (UniProt P9WFW3); assay: Assay for Asp RNA synthetase-1 from Mycobacterium tuberculosis; format: functional; set-up: scale not given: direction of the effect not stated beside the values; conditions: 30 µM; also: in the data most compounds retested in dose-response had high values
T1 sequence (whole entry): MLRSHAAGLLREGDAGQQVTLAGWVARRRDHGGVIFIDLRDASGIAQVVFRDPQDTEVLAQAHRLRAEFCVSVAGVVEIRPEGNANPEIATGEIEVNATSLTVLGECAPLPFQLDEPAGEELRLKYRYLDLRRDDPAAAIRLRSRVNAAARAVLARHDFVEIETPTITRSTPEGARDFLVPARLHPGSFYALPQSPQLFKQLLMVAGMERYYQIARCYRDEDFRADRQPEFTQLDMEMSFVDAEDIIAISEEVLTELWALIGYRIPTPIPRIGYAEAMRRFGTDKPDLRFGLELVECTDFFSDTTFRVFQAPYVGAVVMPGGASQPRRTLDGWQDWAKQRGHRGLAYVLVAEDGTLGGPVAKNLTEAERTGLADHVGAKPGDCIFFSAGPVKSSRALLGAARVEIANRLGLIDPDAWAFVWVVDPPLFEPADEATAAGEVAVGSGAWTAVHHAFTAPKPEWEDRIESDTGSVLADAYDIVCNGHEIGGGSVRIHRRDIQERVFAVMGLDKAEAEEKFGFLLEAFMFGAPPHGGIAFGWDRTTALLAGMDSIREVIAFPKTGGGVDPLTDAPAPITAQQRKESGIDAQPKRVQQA

[2] = target: Shiga toxin 2 (Escherichia coli O157:H7) (UniProt P09385+P09386); assay: E. coli 0.157:H7 Shiga Toxin SOP - stx2 screening assay; format: functional; set-up: scale not given: direction of the effect not stated beside the values; conditions: 30 µM

## CC1(C)CC(N2Cc3nc(N)ncc3C2=O)CC(C)(C)N1
[1]
  Percent Effect: 7.13%
[2]
  Percent Effect: -32.6%

## O=C(NCC1COCc2c(-c3cccnc3)nnn2C1)c1cccs1 (centres undefined)
[1]
  Percent Effect: 9.59%
[2]
  Percent Effect: -14.9%

## CCN1CCCC1CN(CCN(C)C)S(=O)(=O)c1cccc(C#N)c1 (centres undefined)
[1]
  Percent Effect: 5.06%
[2]
  Percent Effect: -21%

## Cn1cc(CN2C[C@@H]3COC[C@]3(C(=O)NCc3ccccn3)C2)cn1
[1]
  Percent Effect: 3.06%
[2]
  Percent Effect: -15%

## CCc1[nH]ncc1C(=O)N1CCCC(n2nc(C)nc2C)C1 (centres undefined)
[1]
  Percent Effect: -1.03%
[2]
  Percent Effect: 12.8%

## COc1ccccc1C(=O)NC(C)CC(=O)O (centres undefined)
[1]
  Percent Effect: -5.28%
[2]
  Percent Effect: -19.9%

## CCOc1cccc(C(=O)NCCC(=O)Nc2ccncc2)c1
[1]
  Percent Effect: -3.32%
[2]
  Percent Effect: -80.5%

## CCc1nc(C2CCCN2C(=O)c2c[nH]c(C)n2)no1 (centres undefined)
[1]
  Percent Effect: -7.28%
[2]
  Percent Effect: 0.205%

## O=C(NCCOc1ccc(Cl)cc1)N1CCS(=O)(=O)CC1
[1]
  Percent Effect: -4.21%
[2]
  Percent Effect: 5.32%

## Cc1ccc(CCN2CCC(N(C)Cc3noc(C4CC4)n3)C2)cc1 (centres undefined)
[1]
  Percent Effect: -2.9%
[2]
  Percent Effect: -69.9%

## CNC(=O)[C@@H]1C[C@H]2CN(Cc3ccco3)C[C@H]2N1C
[1]
  Percent Effect: 1.3%
[2]
  Percent Effect: -1.93%

## CNC(=O)C(C)(C)NC(=O)c1cc(OCC2CCC2)cc(C(=O)OC)c1
[1]
  Percent Effect: 9.31%
[2]
  Percent Effect: 7.4%

## O=C(c1cccnc1-n1cncn1)N1CCN(CC2CC2)CC1
[1]
  Percent Effect: 0.524%
[2]
  Percent Effect: -1.68%

## Cc1ccc(NC2CCN(C(=O)c3cccc4ncccc34)CC2)nn1
[1]
  Percent Effect: 3.98%
[2]
  Percent Effect: -2.02%

## Cc1ccc(NC2CCN(C(=O)Cn3nc(C)cc3C)CC2)nn1
[1]
  Percent Effect: -3.3%
[2]
  Percent Effect: 28.3%

## c1ccc(C[C@H]2CN(Cc3nccs3)CC[C@H]2OCC2CC2)cc1
[1]
  Percent Effect: 3.93%
[2]
  Percent Effect: 16%

## Cn1ccc(C(=O)N2CCCC(Cc3cccc4ncccc34)C2)n1 (centres undefined)
[1]
  Percent Effect: -2.07%
[2]
  Percent Effect: -7.58%
